Experimental data as given in PubChem BioAssay (NCI).
Compounds without any hit were thinned out: in the full panel of roughly 83,000, 20% have a hit.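 Each cell line was grown in a 96-well plate and treated with one concentration of compound for 48 hours. Values below 10 were considered active.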 Calls of active or inactive are those of the source.

system: NCI-H23 lung; experiment: NCI-60 one-dose screen, 48 h (100 = growth as untreated, 0 = no growth, -100 = all killed); conditions: 10 µM unless noted

Structure (SMILES)	growth
CN(C)CCC(=O)C1CC1	97% (inactive)
COc1cc(/C=C2\C(=O)N(CCCOc3cc(O)c4c(=O)cc(-c5ccccc5)oc4c3)c3ccccc32)cc(OC)c1O	87.9% (inactive)
Cc1c2ccccc2nc2cc3c(cc12)[C@H]1CC[C@]2(C)C(=O)CC[C@H]2[C@@H]1CC3	98.5% (inactive)
COc1ccc(C(=O)/C=C/c2ccccc2)cc1S(N)(=O)=O	79.6% (inactive)
Cc1ccc(OCCOCCOCCOc2ccc(C)n(O)c2=S)c(=S)n1O	44.9% (inactive)
S=c1ccnc[nH]1	103% (inactive)
O=C(Oc1ccc2c(c1)sc1nc(-c3ccccc3)[nH]c(=O)c12)C(F)(F)F	52.8% (inactive)
Cc1cccc(-c2nc(C(C)C)sc2-c2ccnc(NCCCNS(=O)(=O)c3ccc(Cl)cc3)c2)c1	84.9% (inactive)
CN(C)CCC(CCN(C)C)(C(=O)O)c1ccccc1	107% (inactive)
CC1=C2[C@@H](CC1)[C@]1(C)O[C@@](C3CCNCC3)(C[C@H]1OC(=O)CO)[C@H]2OC(=O)/C=C/c1ccccc1	84.9% (inactive)
COc1ccc2c(O)c(/C=C3\N=Nc4ncccc43)oc2c1C[C@@H]1CCNC[C@H]1F	-33.1% (active)
CC1(C)CC[C@]2(CO)CC[C@]3(C)[C@](O)([C@H](O)C[C@@H]4[C@@]5(C)CCCNC(C)(C)[C@@H]5CC[C@]43C)[C@@H]2C1	95% (inactive)
Cc1ccccc1N1CCN(C(=S)c2ccccc2)CC1	81.3% (inactive)
C1CCC(N2CN3c4nonc4N4CN(C5CCCCC5)CN5c6nonc6N(C2)C3C45)CC1 (stereo not drawn)	98.4% (inactive)
COc1ccc(/C=N/Nc2c3ccccc3nc3ccccc23)cc1	88.3% (inactive)
Cc1nc2sc(C(=O)Nc3ccccn3)c(N)c2cc1C(C)O (stereo not drawn)	84.3% (inactive)
COc1ccc(C/C(C)=C(\c2ccc(Cl)cc2)c2ccc(OCCCN(C)C)cc2)cc1	88.1% (inactive)
CC1(C)CC[C@]23CC[C@]4(C)[C@H](CC[C@@H]5[C@@]6(C)C/C(=C/O)C(=O)C(C)(C)[C@@H]6CC[C@]54C)[C@H]2[C@H]1OC3	99.1% (inactive)
Nc1ccc(Br)cc1C(F)(F)F	95.3% (inactive)
Cc1oc(-c2ccc(Cl)cc2)nc1C1=NN(C(=O)c2ccncc2)C(c2ccccc2)C1 (stereo not drawn)	87.3% (inactive)

Structure (SMILES)	growth
CCN(CC)CCOc1ccc(Nc2ncc3cc(-c4c(Cl)cccc4Cl)c(=O)n(CCOC)c3n2)cc1	-9.78% (active)
COc1ccc(Oc2ccc(/C=C/C(=O)c3ccc(OC)c(OC)c3)cc2)cc1	83.7% (inactive)
C=CC(CC(c1ccccc1)(c1ccccc1)c1ccccc1)N(CC)CC (stereo not drawn)	71.7% (inactive)
CC[C@@H](C(=O)[C@@H](C)[C@@H](O)[C@H](C)[C@@H]1O[C@@H]([C@@H](CC)C(=O)ONC(=O)c2ccccc2O)CC[C@@H]1C)C1O[C@]2(C=CC(=O)[C@]3(CC[C@@](C)([C@H]4CC[C@](O)(CC)[C@H](C)O4)O3)O2)[C@H](C)C[C@@H]1C (stereo partly drawn)	23.1% (inactive)
C[C@H](c1nc2ccc(C#N)cc2[nH]1)[C@H]1CC[C@H]2[C@@H]3CCC4=CC(=O)CC[C@]4(C)[C@H]3CC[C@]12C	59.7% (inactive)
COc1ccc2[nH]cc(-c3nonc3-c3c[nH]c4ccc(Br)cc34)c2c1	54.1% (inactive)
O=C(NCCN1CCOCC1)OCc1ccc2c(Cl)cc(Cl)c(O)c2n1	72.8% (inactive)
COc1cccc(-c2cn3nc(-c4cn(C)c5ccccc45)sc3n2)c1	90% (inactive)
NS(=O)(=O)c1ccc(C(=O)NN2C(=O)c3ccccc3C2=O)cc1	105% (inactive)
CC(C)=CC(=O)N[C@H]1CC[C@]2(C)C3CC[C@]4(C)C(C(C)N(C)C)=CCC4C3CCC2[C@H]1O (stereo partly drawn)	65% (inactive)
CCCn1c(=S)sc2c(NNC(C)=O)nc(C)nc21	99.3% (inactive)
Cc1nc(N/N=C/c2cn(-c3ccccc3)nc2-c2cc3ccccc3oc2=O)sc1N=Nc1ccccc1	93.7% (inactive)
O=C(Nc1ncc(Cc2ccccc2)s1)c1sc2ccccc2c1Cl	40.8% (inactive)
COc1cc(/C=C/C(=O)c2cc(OC)c(OC)c(OC)c2)ccc1Oc1nc2c(c(=O)n(C)c(=O)n2C)n1C	-51.1% (active)
NC(=O)c1ccccc1OCC(=O)Nc1ccc(Cl)c(Cl)c1	104% (inactive)
CCOC(=O)c1c(C)nc2ccccc2c1/C=C/c1ccc(F)cc1	51.3% (inactive)
Cc1cn(C)cn1	97.7% (inactive)
C#CCOc1ccc2nc(CCl)c(Cl)c(Nc3cccc(C(F)(F)F)c3)c2c1	87.8% (inactive)
Cc1ccc(NC(=O)c2cc3ccccc3cc2O)c(C)c1	71.9% (inactive)

system: NCI-H226 lung; experiment: as above; conditions: 10 µM unless noted

Structure (SMILES)	growth
CN(C)CCC(=O)C1CC1	102% (inactive)
COc1cc(/C=C2\C(=O)N(CCCOc3cc(O)c4c(=O)cc(-c5ccccc5)oc4c3)c3ccccc32)cc(OC)c1O	94.5% (inactive)
Cc1c2ccccc2nc2cc3c(cc12)[C@H]1CC[C@]2(C)C(=O)CC[C@H]2[C@@H]1CC3	91.8% (inactive)
COc1ccc(C(=O)/C=C/c2ccccc2)cc1S(N)(=O)=O	82.5% (inactive)
Cc1ccc(OCCOCCOCCOc2ccc(C)n(O)c2=S)c(=S)n1O	29% (inactive)
S=c1ccnc[nH]1	107% (inactive)
O=C(Oc1ccc2c(c1)sc1nc(-c3ccccc3)[nH]c(=O)c12)C(F)(F)F	58.3% (inactive)
Cc1cccc(-c2nc(C(C)C)sc2-c2ccnc(NCCCNS(=O)(=O)c3ccc(Cl)cc3)c2)c1	81.4% (inactive)
CN(C)CCC(CCN(C)C)(C(=O)O)c1ccccc1	106% (inactive)
CC1=C2[C@@H](CC1)[C@]1(C)O[C@@](C3CCNCC3)(C[C@H]1OC(=O)CO)[C@H]2OC(=O)/C=C/c1ccccc1	92.3% (inactive)
COc1ccc2c(O)c(/C=C3\N=Nc4ncccc43)oc2c1C[C@@H]1CCNC[C@H]1F	-4.38% (active)
CC1(C)CC[C@]2(CO)CC[C@]3(C)[C@](O)([C@H](O)C[C@@H]4[C@@]5(C)CCCNC(C)(C)[C@@H]5CC[C@]43C)[C@@H]2C1	106% (inactive)
Cc1ccccc1N1CCN(C(=S)c2ccccc2)CC1	92.1% (inactive)
C1CCC(N2CN3c4nonc4N4CN(C5CCCCC5)CN5c6nonc6N(C2)C3C45)CC1 (stereo not drawn)	96.4% (inactive)
COc1ccc(/C=N/Nc2c3ccccc3nc3ccccc23)cc1	83.4% (inactive)
Cc1nc2sc(C(=O)Nc3ccccn3)c(N)c2cc1C(C)O (stereo not drawn)	85.8% (inactive)
COc1ccc(C/C(C)=C(\c2ccc(Cl)cc2)c2ccc(OCCCN(C)C)cc2)cc1	108% (inactive)
CC1(C)CC[C@]23CC[C@]4(C)[C@H](CC[C@@H]5[C@@]6(C)C/C(=C/O)C(=O)C(C)(C)[C@@H]6CC[C@]54C)[C@H]2[C@H]1OC3	105% (inactive)
Nc1ccc(Br)cc1C(F)(F)F	105% (inactive)
Cc1oc(-c2ccc(Cl)cc2)nc1C1=NN(C(=O)c2ccncc2)C(c2ccccc2)C1 (stereo not drawn)	84.6% (inactive)

Structure (SMILES)	growth
CCN(CC)CCOc1ccc(Nc2ncc3cc(-c4c(Cl)cccc4Cl)c(=O)n(CCOC)c3n2)cc1	28% (inactive)
COc1ccc(Oc2ccc(/C=C/C(=O)c3ccc(OC)c(OC)c3)cc2)cc1	90.9% (inactive)
C=CC(CC(c1ccccc1)(c1ccccc1)c1ccccc1)N(CC)CC (stereo not drawn)	75.7% (inactive)
CC[C@@H](C(=O)[C@@H](C)[C@@H](O)[C@H](C)[C@@H]1O[C@@H]([C@@H](CC)C(=O)ONC(=O)c2ccccc2O)CC[C@@H]1C)C1O[C@]2(C=CC(=O)[C@]3(CC[C@@](C)([C@H]4CC[C@](O)(CC)[C@H](C)O4)O3)O2)[C@H](C)C[C@@H]1C (stereo partly drawn)	52.7% (inactive)
C[C@H](c1nc2ccc(C#N)cc2[nH]1)[C@H]1CC[C@H]2[C@@H]3CCC4=CC(=O)CC[C@]4(C)[C@H]3CC[C@]12C	78.4% (inactive)
COc1ccc2[nH]cc(-c3nonc3-c3c[nH]c4ccc(Br)cc34)c2c1	74.8% (inactive)
O=C(NCCN1CCOCC1)OCc1ccc2c(Cl)cc(Cl)c(O)c2n1	94.6% (inactive)
COc1cccc(-c2cn3nc(-c4cn(C)c5ccccc45)sc3n2)c1	89.6% (inactive)
NS(=O)(=O)c1ccc(C(=O)NN2C(=O)c3ccccc3C2=O)cc1	111% (inactive)
CC(C)=CC(=O)N[C@H]1CC[C@]2(C)C3CC[C@]4(C)C(C(C)N(C)C)=CCC4C3CCC2[C@H]1O (stereo partly drawn)	99.6% (inactive)
CCCn1c(=S)sc2c(NNC(C)=O)nc(C)nc21	97.1% (inactive)
Cc1nc(N/N=C/c2cn(-c3ccccc3)nc2-c2cc3ccccc3oc2=O)sc1N=Nc1ccccc1	95.4% (inactive)
O=C(Nc1ncc(Cc2ccccc2)s1)c1sc2ccccc2c1Cl	65% (inactive)
COc1cc(/C=C/C(=O)c2cc(OC)c(OC)c(OC)c2)ccc1Oc1nc2c(c(=O)n(C)c(=O)n2C)n1C	-35.4% (active)
NC(=O)c1ccccc1OCC(=O)Nc1ccc(Cl)c(Cl)c1	96.3% (inactive)
CCOC(=O)c1c(C)nc2ccccc2c1/C=C/c1ccc(F)cc1	73.9% (inactive)
Cc1cn(C)cn1	108% (inactive)
C#CCOc1ccc2nc(CCl)c(Cl)c(Nc3cccc(C(F)(F)F)c3)c2c1	84.7% (inactive)
Cc1ccc(NC(=O)c2cc3ccccc3cc2O)c(C)c1	86.6% (inactive)
